# Tests used:
# Experiment in all cases: DAPPL (digital affinity profiling via proximity ligation, sequencing); 10 mM Tris-HCl pH 7.5, 50 mM NaCl, 1 mM DTT, 4% glycerol, room temperature, 30 min; GST-TFs on glutathione beads, 16-mer random dsDNA library, 0.1% formaldehyde crosslink after washing; high values mean tight binding
# [1] = target: T1, FLI1 (Homo sapiens, UniProt Q01543 1-452); details: protein: recombinant; tags: N-terminal GST; dsDNA, one strand shown
# T1 sequence: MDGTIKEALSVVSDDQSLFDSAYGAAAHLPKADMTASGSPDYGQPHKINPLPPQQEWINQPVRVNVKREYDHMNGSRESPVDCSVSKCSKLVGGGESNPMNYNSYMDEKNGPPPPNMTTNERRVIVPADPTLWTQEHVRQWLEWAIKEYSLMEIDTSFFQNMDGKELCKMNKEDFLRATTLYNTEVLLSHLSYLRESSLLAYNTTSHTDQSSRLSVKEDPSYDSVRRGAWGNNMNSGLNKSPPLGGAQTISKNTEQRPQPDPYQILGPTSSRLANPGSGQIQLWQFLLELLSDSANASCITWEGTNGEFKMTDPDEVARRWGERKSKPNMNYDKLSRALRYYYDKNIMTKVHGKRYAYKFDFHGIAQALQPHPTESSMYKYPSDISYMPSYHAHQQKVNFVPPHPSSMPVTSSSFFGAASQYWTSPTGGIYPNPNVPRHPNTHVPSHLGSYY
# How it was run: (§1)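 A tag-only sample was pooled with DNA-barcoded human transcription factors that had been expressed in yeast as GST fusions and captured on glutathione beads. The pools were incubated for 30 min at room temperature with 200 nmole of a random double-stranded 16-mer DNA library in Tris/NaCl/DTT/glycerol buffer, then washed, crosslinked with 0.1% formaldehyde, proximity-ligated (BsaI/T4 ligase, 1 h, 37 °C), PCR-amplified and sequenced on an Illumina NextSeq500. Binding signal is each hexamer's read frequency for a factor divided by its frequency for the tag-only sample.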
# [2] = target: T2, ELK1 (Homo sapiens, UniProt P19419 1-428); details: protein: recombinant; tags: N-terminal GST; dsDNA, one strand shown
# T2 sequence: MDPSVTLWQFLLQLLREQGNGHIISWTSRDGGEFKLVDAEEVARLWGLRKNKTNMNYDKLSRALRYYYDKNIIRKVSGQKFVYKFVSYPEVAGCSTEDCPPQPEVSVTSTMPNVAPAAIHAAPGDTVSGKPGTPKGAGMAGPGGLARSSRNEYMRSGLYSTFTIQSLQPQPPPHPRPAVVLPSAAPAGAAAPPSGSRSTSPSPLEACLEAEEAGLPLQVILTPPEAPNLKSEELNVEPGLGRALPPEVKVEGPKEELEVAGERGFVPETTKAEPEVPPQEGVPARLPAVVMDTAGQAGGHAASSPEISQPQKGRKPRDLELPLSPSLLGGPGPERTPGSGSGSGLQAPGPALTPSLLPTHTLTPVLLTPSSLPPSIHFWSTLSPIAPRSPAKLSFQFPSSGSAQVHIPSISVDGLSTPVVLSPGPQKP
# How it was run: as §1
# [3] = target: T3, GABPA (Homo sapiens, UniProt Q06546 1-454); details: protein: recombinant; tags: N-terminal GST; dsDNA, one strand shown
# T3 sequence: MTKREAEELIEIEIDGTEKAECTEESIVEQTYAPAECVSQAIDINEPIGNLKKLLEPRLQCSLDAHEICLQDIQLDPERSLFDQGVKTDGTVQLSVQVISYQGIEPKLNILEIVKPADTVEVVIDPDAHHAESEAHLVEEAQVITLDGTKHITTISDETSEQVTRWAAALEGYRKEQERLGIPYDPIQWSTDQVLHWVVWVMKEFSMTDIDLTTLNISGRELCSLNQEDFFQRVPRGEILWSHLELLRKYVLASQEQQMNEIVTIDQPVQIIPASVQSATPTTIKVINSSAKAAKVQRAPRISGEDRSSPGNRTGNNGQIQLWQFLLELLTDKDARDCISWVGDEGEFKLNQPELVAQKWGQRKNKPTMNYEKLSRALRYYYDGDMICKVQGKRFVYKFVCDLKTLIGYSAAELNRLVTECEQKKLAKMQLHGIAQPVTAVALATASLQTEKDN
# How it was run: as §1
# [4] = target: T4, ERG (Homo sapiens, UniProt P11308 1-479); details: protein: recombinant; tags: N-terminal GST; dsDNA, one strand shown
# T4 sequence: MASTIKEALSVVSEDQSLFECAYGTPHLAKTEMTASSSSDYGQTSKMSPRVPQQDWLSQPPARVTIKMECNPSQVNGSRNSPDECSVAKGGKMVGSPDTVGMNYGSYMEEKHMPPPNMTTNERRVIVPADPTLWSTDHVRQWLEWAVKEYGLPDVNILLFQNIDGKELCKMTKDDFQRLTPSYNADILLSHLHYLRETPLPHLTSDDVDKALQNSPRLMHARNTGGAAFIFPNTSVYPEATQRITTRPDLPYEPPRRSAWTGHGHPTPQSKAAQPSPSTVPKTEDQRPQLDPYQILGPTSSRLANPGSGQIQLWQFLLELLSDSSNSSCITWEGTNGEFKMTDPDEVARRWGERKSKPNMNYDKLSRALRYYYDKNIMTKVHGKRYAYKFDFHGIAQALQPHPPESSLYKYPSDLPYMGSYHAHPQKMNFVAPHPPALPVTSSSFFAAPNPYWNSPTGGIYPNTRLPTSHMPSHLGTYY
# How it was run: as §1
# [5] = target: ELF1 (Homo sapiens, UniProt P32519 1-619); details: protein: recombinant; tags: N-terminal GST; dsDNA, one strand shown
# How it was run: as §1
# [6] = target: T5, EHF (Homo sapiens, UniProt Q9NZC4 1-300); details: protein: recombinant; tags: N-terminal GST; dsDNA, one strand shown
# T5 sequence: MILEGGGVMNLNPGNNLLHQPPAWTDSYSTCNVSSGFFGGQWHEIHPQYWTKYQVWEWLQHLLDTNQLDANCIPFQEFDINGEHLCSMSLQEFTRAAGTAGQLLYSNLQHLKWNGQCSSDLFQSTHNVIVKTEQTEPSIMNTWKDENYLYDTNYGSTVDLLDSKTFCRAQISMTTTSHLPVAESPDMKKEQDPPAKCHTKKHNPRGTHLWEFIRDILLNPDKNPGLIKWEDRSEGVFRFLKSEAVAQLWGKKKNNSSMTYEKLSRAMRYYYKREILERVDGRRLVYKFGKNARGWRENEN
# How it was run: as §1
# [7] = target: SPI1 (Homo sapiens, UniProt P17947 1-270); details: protein: recombinant; tags: N-terminal GST; dsDNA, one strand shown
# How it was run: as §1
# [8] = target: SPIB (Homo sapiens, UniProt Q01892 1-262); details: protein: recombinant; tags: N-terminal GST; dsDNA, one strand shown
# How it was run: as §1
# [9] = target: T6, FEV (Homo sapiens, UniProt Q99581 1-238); details: protein: recombinant; tags: N-terminal GST; dsDNA, one strand shown
# T6 sequence: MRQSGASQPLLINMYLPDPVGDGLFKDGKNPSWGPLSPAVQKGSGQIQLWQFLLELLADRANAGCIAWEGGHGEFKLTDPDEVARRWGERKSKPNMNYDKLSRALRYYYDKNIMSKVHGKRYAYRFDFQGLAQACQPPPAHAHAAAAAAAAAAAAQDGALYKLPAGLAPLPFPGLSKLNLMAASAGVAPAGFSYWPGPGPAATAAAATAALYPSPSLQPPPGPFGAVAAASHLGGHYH
# How it was run: as §1
# [10] = target: ETV5 (Homo sapiens, UniProt P41161 1-510); details: protein: recombinant; tags: N-terminal GST; dsDNA, one strand shown
# How it was run: as §1
# [11] = target: HSF1 (Homo sapiens, UniProt Q00613 1-529); details: protein: recombinant; tags: N-terminal GST; chain copies: 3; dsDNA, one strand shown
# How it was run: as §1
# [12] = target: T7, SPIC (Homo sapiens, UniProt Q8N5J4 1-248); details: protein: recombinant; tags: N-terminal GST; dsDNA, one strand shown
# T7 sequence: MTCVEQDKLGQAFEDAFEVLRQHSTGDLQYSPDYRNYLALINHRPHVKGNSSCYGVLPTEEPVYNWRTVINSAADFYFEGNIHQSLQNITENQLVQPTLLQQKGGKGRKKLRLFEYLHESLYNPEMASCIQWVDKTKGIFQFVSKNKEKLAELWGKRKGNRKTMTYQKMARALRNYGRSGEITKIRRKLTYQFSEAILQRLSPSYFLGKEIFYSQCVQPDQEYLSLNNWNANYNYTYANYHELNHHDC
# How it was run: as §1
# [13] = target: ELF4 (Homo sapiens, UniProt Q99607 1-663); details: protein: recombinant; tags: N-terminal GST; dsDNA, one strand shown
# How it was run: as §1
# [14] = target: T8, ELK4 (Homo sapiens, UniProt P28324-2 1-405); details: protein: recombinant; tags: N-terminal GST; dsDNA, one strand shown
# T8 sequence: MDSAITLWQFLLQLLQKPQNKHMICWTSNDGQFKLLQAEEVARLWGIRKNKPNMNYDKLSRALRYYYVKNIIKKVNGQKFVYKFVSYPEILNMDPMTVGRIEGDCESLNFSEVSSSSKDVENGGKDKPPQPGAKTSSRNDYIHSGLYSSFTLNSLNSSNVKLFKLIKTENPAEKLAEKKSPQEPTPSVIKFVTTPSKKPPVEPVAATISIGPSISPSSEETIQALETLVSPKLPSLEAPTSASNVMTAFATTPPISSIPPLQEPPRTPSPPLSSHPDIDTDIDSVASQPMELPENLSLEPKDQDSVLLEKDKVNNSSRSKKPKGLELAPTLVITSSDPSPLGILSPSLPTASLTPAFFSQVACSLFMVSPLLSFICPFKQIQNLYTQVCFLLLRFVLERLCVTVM
# How it was run: as §1
# [15] = target: T9, ETV2 (Homo sapiens, UniProt O00321 1-342); details: protein: recombinant; tags: N-terminal GST; dsDNA, one strand shown
# T9 sequence: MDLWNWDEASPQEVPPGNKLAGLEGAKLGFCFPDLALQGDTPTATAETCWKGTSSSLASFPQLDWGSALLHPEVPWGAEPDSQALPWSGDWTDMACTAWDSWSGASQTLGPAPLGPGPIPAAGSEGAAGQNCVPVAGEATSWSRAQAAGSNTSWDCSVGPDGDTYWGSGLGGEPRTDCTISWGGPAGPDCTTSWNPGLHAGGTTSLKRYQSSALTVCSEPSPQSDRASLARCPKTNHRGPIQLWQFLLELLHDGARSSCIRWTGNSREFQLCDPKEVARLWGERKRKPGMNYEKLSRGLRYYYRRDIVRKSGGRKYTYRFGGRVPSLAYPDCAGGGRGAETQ
# How it was run: as §1
# [16] = target: T10, ELF3 (Homo sapiens, UniProt P78545 1-371); details: protein: recombinant; tags: N-terminal GST; dsDNA, one strand shown
# T10 sequence: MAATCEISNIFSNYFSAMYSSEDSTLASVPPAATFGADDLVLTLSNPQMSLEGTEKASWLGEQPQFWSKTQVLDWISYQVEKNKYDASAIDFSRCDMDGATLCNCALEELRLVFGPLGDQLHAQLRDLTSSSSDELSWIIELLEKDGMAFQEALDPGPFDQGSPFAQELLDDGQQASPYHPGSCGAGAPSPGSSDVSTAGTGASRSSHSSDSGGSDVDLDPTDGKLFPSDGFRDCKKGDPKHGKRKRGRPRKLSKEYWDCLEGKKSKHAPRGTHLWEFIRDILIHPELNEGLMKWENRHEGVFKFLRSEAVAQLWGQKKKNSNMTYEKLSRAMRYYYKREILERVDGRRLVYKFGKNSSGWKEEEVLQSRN
# How it was run: as §1
# [17] = target: CRX (Homo sapiens, UniProt O43186 1-299); details: protein: recombinant; tags: N-terminal GST; dsDNA, one strand shown
# How it was run: as §1
# [18] = target: ETV1 (Homo sapiens, UniProt P50549 1-477); details: protein: recombinant; tags: N-terminal GST; dsDNA, one strand shown
# How it was run: as §1
# HSF1, sequence (Q00613 whole entry): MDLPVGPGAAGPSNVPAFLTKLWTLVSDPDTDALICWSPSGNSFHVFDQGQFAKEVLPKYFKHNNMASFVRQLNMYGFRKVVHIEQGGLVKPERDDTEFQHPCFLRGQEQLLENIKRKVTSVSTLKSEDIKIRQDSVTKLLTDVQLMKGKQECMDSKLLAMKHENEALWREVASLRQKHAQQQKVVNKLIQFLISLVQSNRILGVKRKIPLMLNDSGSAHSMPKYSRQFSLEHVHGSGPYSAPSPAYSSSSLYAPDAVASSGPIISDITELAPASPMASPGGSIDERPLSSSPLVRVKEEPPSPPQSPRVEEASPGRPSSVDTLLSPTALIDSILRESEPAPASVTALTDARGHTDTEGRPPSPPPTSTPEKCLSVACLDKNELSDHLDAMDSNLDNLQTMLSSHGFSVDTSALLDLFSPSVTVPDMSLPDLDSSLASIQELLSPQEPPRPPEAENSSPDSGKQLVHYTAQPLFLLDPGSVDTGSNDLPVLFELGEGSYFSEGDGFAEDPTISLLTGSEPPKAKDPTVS
# ELF4, sequence (Q99607 whole entry): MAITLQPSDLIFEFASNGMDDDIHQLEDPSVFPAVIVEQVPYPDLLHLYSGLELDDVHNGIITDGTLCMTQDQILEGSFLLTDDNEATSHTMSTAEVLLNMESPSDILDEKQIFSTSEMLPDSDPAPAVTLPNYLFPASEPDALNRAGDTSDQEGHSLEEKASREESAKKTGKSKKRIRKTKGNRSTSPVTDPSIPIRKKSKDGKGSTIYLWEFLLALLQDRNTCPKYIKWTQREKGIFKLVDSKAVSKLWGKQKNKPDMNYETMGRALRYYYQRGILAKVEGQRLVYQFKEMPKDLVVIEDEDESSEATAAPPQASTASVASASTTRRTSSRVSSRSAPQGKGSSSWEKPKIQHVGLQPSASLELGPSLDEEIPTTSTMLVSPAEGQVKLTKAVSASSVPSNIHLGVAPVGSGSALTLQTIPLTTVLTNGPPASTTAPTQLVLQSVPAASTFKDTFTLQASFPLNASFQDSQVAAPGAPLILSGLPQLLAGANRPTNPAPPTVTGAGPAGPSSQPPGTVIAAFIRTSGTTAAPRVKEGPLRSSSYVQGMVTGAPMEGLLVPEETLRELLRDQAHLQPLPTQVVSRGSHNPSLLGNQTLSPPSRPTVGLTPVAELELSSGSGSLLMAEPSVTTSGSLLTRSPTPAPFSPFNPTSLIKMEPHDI
# ELF1, sequence (P32519 whole entry): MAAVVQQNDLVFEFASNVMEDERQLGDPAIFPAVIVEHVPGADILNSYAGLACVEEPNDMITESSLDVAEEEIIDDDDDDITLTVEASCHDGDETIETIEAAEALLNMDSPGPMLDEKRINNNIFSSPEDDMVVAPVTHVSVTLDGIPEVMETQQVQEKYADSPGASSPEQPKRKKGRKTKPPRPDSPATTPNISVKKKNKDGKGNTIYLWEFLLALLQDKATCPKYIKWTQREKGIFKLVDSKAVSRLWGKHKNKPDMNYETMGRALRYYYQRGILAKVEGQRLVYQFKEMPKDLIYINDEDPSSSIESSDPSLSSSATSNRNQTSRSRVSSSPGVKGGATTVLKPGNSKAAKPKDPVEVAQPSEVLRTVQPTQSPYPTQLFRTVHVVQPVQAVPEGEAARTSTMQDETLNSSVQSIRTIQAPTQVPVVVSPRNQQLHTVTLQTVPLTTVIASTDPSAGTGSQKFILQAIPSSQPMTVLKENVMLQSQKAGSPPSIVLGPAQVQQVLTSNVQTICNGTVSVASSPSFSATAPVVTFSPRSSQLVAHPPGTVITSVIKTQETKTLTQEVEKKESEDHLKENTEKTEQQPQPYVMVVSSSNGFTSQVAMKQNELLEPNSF
# SPIB, sequence (Q01892 whole entry): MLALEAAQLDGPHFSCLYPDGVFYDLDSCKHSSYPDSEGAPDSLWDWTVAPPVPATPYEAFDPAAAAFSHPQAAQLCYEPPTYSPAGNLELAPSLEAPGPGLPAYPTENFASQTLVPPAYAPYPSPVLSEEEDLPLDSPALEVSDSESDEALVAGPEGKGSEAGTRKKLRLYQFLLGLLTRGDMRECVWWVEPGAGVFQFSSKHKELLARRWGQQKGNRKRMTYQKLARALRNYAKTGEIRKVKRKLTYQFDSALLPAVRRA
# ETV5, sequence (P41161 whole entry): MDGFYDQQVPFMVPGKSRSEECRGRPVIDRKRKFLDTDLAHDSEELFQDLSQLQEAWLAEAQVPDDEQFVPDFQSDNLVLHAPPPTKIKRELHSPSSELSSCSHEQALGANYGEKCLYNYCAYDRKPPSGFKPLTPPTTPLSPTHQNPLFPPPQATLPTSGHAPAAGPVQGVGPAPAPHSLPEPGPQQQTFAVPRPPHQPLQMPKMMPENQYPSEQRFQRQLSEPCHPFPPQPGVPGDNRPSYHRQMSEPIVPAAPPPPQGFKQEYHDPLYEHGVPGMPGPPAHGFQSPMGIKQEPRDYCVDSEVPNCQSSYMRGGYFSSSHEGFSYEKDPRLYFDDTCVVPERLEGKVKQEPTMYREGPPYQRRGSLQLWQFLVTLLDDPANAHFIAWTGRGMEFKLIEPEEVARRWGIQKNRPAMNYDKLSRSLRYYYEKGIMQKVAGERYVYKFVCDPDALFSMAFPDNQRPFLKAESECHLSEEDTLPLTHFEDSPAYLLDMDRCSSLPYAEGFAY
# ETV1, sequence (P50549 whole entry): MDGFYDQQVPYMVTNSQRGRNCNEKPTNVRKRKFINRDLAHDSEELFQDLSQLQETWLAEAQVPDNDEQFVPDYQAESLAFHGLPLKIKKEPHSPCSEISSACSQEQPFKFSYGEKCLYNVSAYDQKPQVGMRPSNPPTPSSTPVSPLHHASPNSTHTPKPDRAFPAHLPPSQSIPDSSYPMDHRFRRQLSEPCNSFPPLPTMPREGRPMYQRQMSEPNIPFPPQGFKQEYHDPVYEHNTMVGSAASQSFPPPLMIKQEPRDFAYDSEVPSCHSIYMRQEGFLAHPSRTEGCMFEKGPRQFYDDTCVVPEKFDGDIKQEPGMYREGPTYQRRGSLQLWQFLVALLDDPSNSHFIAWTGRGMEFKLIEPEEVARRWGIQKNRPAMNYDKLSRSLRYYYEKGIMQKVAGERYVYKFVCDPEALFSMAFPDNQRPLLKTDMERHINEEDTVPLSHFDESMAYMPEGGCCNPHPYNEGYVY
# CRX, sequence (O43186 whole entry): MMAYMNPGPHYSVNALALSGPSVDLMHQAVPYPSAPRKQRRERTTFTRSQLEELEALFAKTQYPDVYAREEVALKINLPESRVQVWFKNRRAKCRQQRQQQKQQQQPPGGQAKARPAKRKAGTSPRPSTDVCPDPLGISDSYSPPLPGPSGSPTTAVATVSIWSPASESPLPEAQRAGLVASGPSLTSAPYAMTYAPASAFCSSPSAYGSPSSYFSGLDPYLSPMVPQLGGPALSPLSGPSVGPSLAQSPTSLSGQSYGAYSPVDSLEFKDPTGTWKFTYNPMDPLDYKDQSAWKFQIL
sequence,measurement,setting,value
TATGCC,binding signal,[1],"1.11 fold enrichment (6-mer frequency, TF over GST control)"
same,binding signal,[2],"1.27 fold enrichment (6-mer frequency, TF over GST control)"
same,binding signal,[3],"1.21 fold enrichment (6-mer frequency, TF over GST control)"
same,binding signal,[4],"1.17 fold enrichment (6-mer frequency, TF over GST control)"
same,binding signal,[5],"1.2 fold enrichment (6-mer frequency, TF over GST control)"
same,binding signal,[6],"1.18 fold enrichment (6-mer frequency, TF over GST control)"
same,binding signal,[7],"1.11 fold enrichment (6-mer frequency, TF over GST control)"
same,binding signal,[8],"1.26 fold enrichment (6-mer frequency, TF over GST control)"
same,binding signal,[9],"1.13 fold enrichment (6-mer frequency, TF over GST control)"
same,binding signal,[10],"1.18 fold enrichment (6-mer frequency, TF over GST control)"
same,binding signal,[11],"1.06 fold enrichment (6-mer frequency, TF over GST control)"
same,binding signal,[12],"1.28 fold enrichment (6-mer frequency, TF over GST control)"
same,binding signal,[13],"1.15 fold enrichment (6-mer frequency, TF over GST control)"
same,binding signal,[14],"1.17 fold enrichment (6-mer frequency, TF over GST control)"
same,binding signal,[15],"1.05 fold enrichment (6-mer frequency, TF over GST control)"
same,binding signal,[16],"1.01 fold enrichment (6-mer frequency, TF over GST control)"
same,binding signal,[17],"1.18 fold enrichment (6-mer frequency, TF over GST control)"
same,binding signal,[18],"1.28 fold enrichment (6-mer frequency, TF over GST control)"
